# From PubChem BioAssay AID1159580 (chemical genetic matrix, 2015)
# Hit rate of the full screen: of about 5,500 compounds, about 2,000 (36%) were called active. About 18% were inconclusive and are not listed. The list shows a part of the results. Values without a mark were called inactive. Rule as the data show it: active = normalized growth mostly below about 0.91 (no sharp cut-off); inconclusive = no clear call, values can overlap the other calls; inactive = mostly above about 0.92.
# Experiment: chemical genetic growth profiling, strain panel (AID 1159580);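 also: tested at 20 µM; growth read once vehicle control cultures reached saturation at 30 °C; 1 = growth at the plate median or of vehicle wells; lower values mean less growth of the strain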
# Conditions: growth OD
structure (smiles),measurement,setting,value
Cc1cc(O)ccc1Cl,normalized growth,"S. cerevisiae deletion strains, locus YKL009W, strain mrt4, hits give low values",0.979
same,normalized growth,"S. cerevisiae deletion strains, locus YKL068W, hits give low values",1
same,normalized growth,"S. cerevisiae deletion strains, locus YKL085W, strain MDH1 (second series), hits give low values",0.998
same,normalized growth,"S. cerevisiae deletion strains, locus YKL085W, strain MDH1, hits give low values",0.998
same,normalized growth,"S. cerevisiae deletion strains, locus YKL160W, strain elf1, hits give low values",1.02
same,normalized growth,"S. cerevisiae deletion strains, locus YKR001C, strain vps1, hits give low values",0.937
same,normalized growth,"S. cerevisiae deletion strains, locus YKR026C, strain gcn3, hits give low values",1.01
same,normalized growth,"S. cerevisiae deletion strains, locus YKR091W, strain srl3, hits give low values",1.03
same,normalized growth,"S. cerevisiae deletion strains, locus YLL001W, strain dnm1, hits give low values",0.992
same,normalized growth,"S. cerevisiae deletion strains, locus YLL026W, hits give low values",0.987
same,normalized growth,"S. cerevisiae deletion strains, locus YLL041C, strain sdh2, hits give low values",1
same,normalized growth,"S. cerevisiae deletion strains, locus YLR027C, strain aat2, hits give low values",1
same,normalized growth,"S. cerevisiae deletion strains, locus YLR039C, strain RIC1, hits give low values",0.874
same,normalized growth,"S. cerevisiae deletion strains, locus YLR058C, strain SHM2, hits give low values",1.02
same,normalized growth,"S. cerevisiae deletion strains, locus YLR102C, strain apc9, hits give low values",1
same,normalized growth,"S. cerevisiae deletion strains, locus YLR113W, strain HOG1, hits give low values",0.965
same,normalized growth,"S. cerevisiae deletion strains, locus YLR221C, strain rsa3, hits give low values",0.994
same,normalized growth,"S. cerevisiae deletion strains, locus YLR258W, strain gsy2, hits give low values",1.01
same,normalized growth,"S. cerevisiae deletion strains, locus YLR262C, strain YPT6 (second series), hits give low values",0.814 (active)
same,normalized growth,"S. cerevisiae deletion strains, locus YLR262C, strain YPT6, hits give low values",0.904
same,normalized growth,"S. cerevisiae deletion strains, locus YLR268W, strain sec22, hits give low values",0.991
same,normalized growth,"S. cerevisiae deletion strains, locus YLR320W, strain mms22, hits give low values",0.959
same,normalized growth,"S. cerevisiae deletion strains, locus YLR330W, strain CHS5, hits give low values",1
same,normalized growth,"S. cerevisiae deletion strains, locus YLR342W, strain FKS1 (second series), hits give low values",0.986
same,normalized growth,"S. cerevisiae deletion strains, locus YLR342W, strain FKS1, hits give low values",0.982
same,normalized growth,"S. cerevisiae deletion strains, locus YLR357W, strain rsc2, hits give low values",1.08
same,normalized growth,"S. cerevisiae deletion strains, locus YLR370C, strain arc18, hits give low values",1.01
same,normalized growth,"S. cerevisiae deletion strains, locus YLR371W, strain rom2, hits give low values",1
same,normalized growth,"S. cerevisiae deletion strains, locus YLR384C, strain iki3, hits give low values",0.993
same,normalized growth,"S. cerevisiae deletion strains, locus YLR418C, strain cdc73, hits give low values",1.02
same,normalized growth,"S. cerevisiae deletion strains, locus YML016C, strain PPZ1, hits give low values",1
same,normalized growth,"S. cerevisiae deletion strains, locus YML032C, strain rad52, hits give low values",0.981
same,normalized growth,"S. cerevisiae deletion strains, locus YML120C, strain ndi1, hits give low values",1
same,normalized growth,"S. cerevisiae deletion strains, locus YML124C, strain tub3, hits give low values",0.994
same,normalized growth,"S. cerevisiae deletion strains, locus YMR058W, strain fet3, hits give low values",0.965
same,normalized growth,"S. cerevisiae deletion strains, locus YMR078C, strain ctf18, hits give low values",1.01
same,normalized growth,"S. cerevisiae deletion strains, locus YMR125W, strain sto1, hits give low values",1.13 [resistant] (active)
same,normalized growth,"S. cerevisiae deletion strains, locus YMR129W, hits give low values",1.02
same,normalized growth,"S. cerevisiae deletion strains, locus YMR205C, strain PFK2, hits give low values",0.987
same,normalized growth,"S. cerevisiae deletion strains, locus YMR223W, strain ubp8, hits give low values",1.01
same,normalized growth,"S. cerevisiae deletion strains, locus YMR231W, strain pep5, hits give low values",1.02
same,normalized growth,"S. cerevisiae deletion strains, locus YMR263W, strain SAP30, hits give low values",1.02
same,normalized growth,"S. cerevisiae deletion strains, locus YMR307W, strain GAS1, hits give low values",0.957
same,normalized growth,"S. cerevisiae deletion strains, locus YNL067W, strain RPL9B, hits give low values",1.02
same,normalized growth,"S. cerevisiae deletion strains, locus YNL071W, strain lat1, hits give low values",1.01
same,normalized growth,"S. cerevisiae deletion strains, locus YNL153C, strain GIM3, hits give low values",1.03
same,normalized growth,"S. cerevisiae deletion strains, locus YNL183C, strain NPR1, hits give low values",0.896
same,normalized growth,"S. cerevisiae deletion strains, locus YNL209W, strain ssb2, hits give low values",1
same,normalized growth,"S. cerevisiae deletion strains, locus YNL233W, strain BNI4, hits give low values",1.01
same,normalized growth,"S. cerevisiae deletion strains, locus YNL248C, strain rpa49, hits give low values",1.02
same,normalized growth,"S. cerevisiae deletion strains, locus YNL250W, strain rad50, hits give low values",0.996
same,normalized growth,"S. cerevisiae deletion strains, locus YNL271C, strain bni1, hits give low values",1.01
same,normalized growth,"S. cerevisiae deletion strains, locus YNL298W, strain CLA4, hits give low values",0.95
same,normalized growth,"S. cerevisiae deletion strains, locus YNL307C, strain MCK1, hits give low values",1
same,normalized growth,"S. cerevisiae deletion strains, locus YNL322C, strain KRE1 (second series), hits give low values",1.06
same,normalized growth,"S. cerevisiae deletion strains, locus YNL322C, strain KRE1, hits give low values",0.999
same,normalized growth,"S. cerevisiae deletion strains, locus YNR049C, strain mso1, hits give low values",0.999
same,normalized growth,"S. cerevisiae deletion strains, locus YNR052C, strain pop2, hits give low values",1
same,normalized growth,"S. cerevisiae deletion strains, locus YOL012C, strain htz1",1.23
same,normalized growth,"S. cerevisiae deletion strains, locus YOL147C, strain pex11, hits give low values",0.997
same,normalized growth,"S. cerevisiae deletion strains, locus YOR001W, strain rrp6, hits give low values",0.991
same,normalized growth,"S. cerevisiae deletion strains, locus YOR061W, strain CKA2, hits give low values",0.999
same,normalized growth,"S. cerevisiae deletion strains, locus YOR069W, strain VPS5, hits give low values",1.01
same,normalized growth,"S. cerevisiae deletion strains, locus YOR070C, strain gyp1, hits give low values",0.993
same,normalized growth,"S. cerevisiae deletion strains, locus YOR080W, strain dia2, hits give low values",1.02
same,normalized growth,"S. cerevisiae deletion strains, locus YOR083W, strain WHI5, hits give low values",0.936
same,normalized growth,"S. cerevisiae deletion strains, locus YOR106W, strain vam3, hits give low values",0.976
same,normalized growth,"S. cerevisiae deletion strains, locus YOR136W, strain idh2, hits give low values",0.999
same,normalized growth,"S. cerevisiae deletion strains, locus YOR144C, strain elg1, hits give low values",1
same,normalized growth,"S. cerevisiae deletion strains, locus YOR184W, strain ser1, hits give low values",0.982
same,normalized growth,"S. cerevisiae deletion strains, locus YOR231W, strain MKK1, hits give low values",0.937
same,normalized growth,"S. cerevisiae deletion strains, locus YOR265W, strain rbl2, hits give low values",1.01
same,normalized growth,"S. cerevisiae deletion strains, locus YOR270C, strain vph1, hits give low values",1.01
same,normalized growth,"S. cerevisiae deletion strains, locus YOR290C, strain snf2, hits give low values",1.02
same,normalized growth,"S. cerevisiae deletion strains, locus YOR316C, strain cot1, hits give low values",1.01
same,normalized growth,"S. cerevisiae deletion strains, locus YPL051W, strain arl3, hits give low values",0.992
same,normalized growth,"S. cerevisiae deletion strains, locus YPL078C, strain atp4, hits give low values",0.938
same,normalized growth,"S. cerevisiae deletion strains, locus YPL106C, strain sse1, hits give low values",1.1
same,normalized growth,"S. cerevisiae deletion strains, locus YPL240C, strain hsp82, hits give low values",1.02
same,normalized growth,"S. cerevisiae deletion strains, locus YPL256C, strain CLN2, hits give low values",0.968
same,normalized growth,"S. cerevisiae deletion strains, locus YPR119W, strain clb2, hits give low values",1
same,normalized growth,"S. cerevisiae deletion strains, locus YPR141C, strain kar3, hits give low values",1
same,normalized growth,"S. cerevisiae deletion strains, locus YPR163C, strain tif3, hits give low values",1
same,normalized growth,"S. cerevisiae deletion strains, locus YPR167C, strain met16, hits give low values",0.994
same,normalized growth,"S. cerevisiae deletion strains, strain wtn01, hits give low values",0.974
same,normalized growth,"S. cerevisiae strains, strain wild type, hits give low values",1.01
